A short description of assay [1]: Cell Viability - BJ (AID 421; calls by dose curve;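 note: potency is the fitted concentration of half-maximal effect; cells exposed to compound for 40 hours at 37 °C before readout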). As to conditions: BJ fibroblast viability, qHTS. In a few lines:
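Luminescent ATP signal (CellTiter-Glo, 20 min at room temperature) served as the read-out of viable BJ cells after 40 hours of compound treatment. Responses were scaled between DMSO and 100 uM tamoxifen, and AC50 values were obtained by Hill modeling.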

Assay [2] in a line: Cell Viability - MRC5 (AID 434; calls by dose curve;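 note: potency is the fitted concentration of half-maximal effect; cells exposed to compound for 40 hours at 37 °C; potency reflects cytotoxicity seen as loss of intracellular ATP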). As to conditions: MRC5 lung fibroblast viability, qHTS. In outline: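 ATP luminescence read-out (CellTiter-Glo, 20 min RT) after 40 hr, 37 °C compound exposure of 1500 MRC5 cells/well. Data normalized to DMSO (basal) and 100 uM tamoxifen (100% inhibition); AC50 from standard Hill equation.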
In general terms: qHTS replaces the single test concentration by a dilution series.

Assay [3] in a line: Cell Viability - SK-N-SH (AID 435; calls by dose curve;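 note: potency is the fitted concentration of half-maximal effect; compound exposure lasted 40 h at 37 °C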). As to conditions: SK-N-SH neuroblastoma cell viability qHTS. In a few lines: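 Cells seeded at 1500 per well and incubated 5 hr at 37 °C. Compound added, then 40 hr at 37 °C. CellTiter-Glo added, 20 min at room temperature, luminescence read.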
A short description of assay [4]: Cell Viability - N2a (AID 540; active = well fitted curve in the direction sought with a large enough effect; an effect the other way counts as inactive or inconclusive;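 note: potency is the fitted concentration of half-maximal effect; cells exposed to compound for 40 h at 37 °C; nearly all actives have a fitted effect of over 45% in size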). The conditions noted are these: N2a mouse neuroblastoma cell viability; activity change, negative = cytotoxicity: at 92.2 µM (top of the series). In a few lines: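 Cytotoxicity was scored as loss of cellular ATP in N2a cells, a mouse neuroblastoma line. Compounds are applied in a qHTS concentration series for 40 hr at 37 °C.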
A short description of assay [5]: Cell Viability - NIH 3T3 (AID 541; active = well fitted curve in the direction sought with a large enough effect; an effect the other way counts as inactive or inconclusive; note: potency is the fitted concentration of half-maximal effect; nearly all actives have a fitted effect of over 25% in size). The conditions noted are these: NIH 3T3 cell viability, qHTS; activity change, negative = cytotoxicity: at 92.2 µM (top of the series). In a few lines:
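Cells seeded at 1000/well, rested 5 hr at 37 °C, then dosed and incubated 40 hr at 37 °C. CellTiter-Glo added, 20 min room temperature, luminescence read. AC50 by Hill fit.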

Assay [6] is described as follows: Cell Viability - Renal Proximal Tubule (AID 545; active = well fitted curve in the direction sought with a large enough effect; an effect the other way counts as inactive or inconclusive; note: nearly all actives have a fitted effect of over 40% in size). The conditions noted are these: renal proximal tubule cells viability, primary cells of rat origin; activity change, negative = cytotoxicity: at 91.7 µM (top of the series). In a few lines:
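Cytotoxicity is scored as a concentration-dependent drop in cellular ATP in primary rat renal proximal tubule cells exposed for 40 hr. AC50 derives from Hill modelling.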

Assay [7] in a line: Cellular Toxicity (caspase-3) HepG2 (AID 654; active = well fitted curve in the direction sought with a large enough effect; an effect the other way counts as inactive or inconclusive;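 note: cells exposed to compound for 16 hours before reading; 0% = DMSO alone and 100% = caspase signal from 100 µM tamoxifen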). In a few lines: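 Caspase 3/7 activation in HepG2 is measured as rising luminescence after a 16 hr treatment at 37 °C. Values are scaled between DMSO basal and 100 uM tamoxifen, and AC50 is fitted with the Hill equation.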
Assay [8] is described as follows: Cellular Toxicity (caspase-3) Jurkat (AID 655; active = well fitted curve in the direction sought with a large enough effect; an effect the other way counts as inactive or inconclusive;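 note: cells exposed to compound for 16 h at 37 °C before reading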). The conditions noted are these: Jurkat caspase-3 activation, luminescence; caspase-3 activation: at 92.2 µM (top of the series), DMSO = 0%, tamoxifen = 100%. In a few lines:
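Caspase 3/7 activation is scored as increased luminescence in Jurkat cells cultured with compound for 16 hours in complete medium. AC50 values come from Hill fits of qHTS concentration-response data normalized to DMSO and 100 uM tamoxifen controls.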

A short description of assay [9]: Cellular Toxicity (caspase-3) HUV-EC-C (AID 656; active = well fitted curve in the direction sought with a large enough effect; an effect the other way counts as inactive or inconclusive). In a few lines:
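Read-out: luminescence proportional to caspase 3/7 activity, measured 20 min after adding Caspase-Glo 3/7 reagent. Cells (HUV-EC-C) had received compound for 16 hr at 37°C. Increases relative to DMSO and 100 uM tamoxifen gave concentration-response AC50 values.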

A short description of assay [10]: Cellular Toxicity (caspase-3) SHSY5Y (AID 657; active = well fitted curve in the direction sought with a large enough effect; an effect the other way counts as inactive or inconclusive). In a few lines: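 Cells plated and incubated 5 h at 37 °C, dosed over a concentration range, incubated 16 h, then given Caspase-Glo 3/7 reagent for 1 h at room temperature before luminescence reading. Staurosporine (10 uM) defined full stimulation.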
Assay [11] can be described thus: Cellular Toxicity (caspase-3) Mesangial (AID 660; active = well fitted curve in the direction sought with a large enough effect; an effect the other way counts as inactive or inconclusive;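 note: cells exposed to compound for 16 h before the caspase read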). As to conditions: mesangial cells, normalized: DMSO 0%, 100 µM tamoxifen 100%; at 91.7 µM (top of the series). In a few lines:
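Seed cells derived from normal human renal glomeruli, incubate 5 h, add compounds across concentrations and incubate 16 h at 37 °C. Caspase 3/7 activation is then quantified by luciferase light, with AC50 derived by Hill modeling.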

Assay [12] can be described thus: Cellular Toxicity (caspase-3) H-4-II-E (AID 663; active = well fitted curve in the direction sought with a large enough effect; an effect the other way counts as inactive or inconclusive;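 note: cells exposed to compound for 16 hr before readout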). As to conditions: H-4-II-E rat hepatoma; Potency: caspase-3 activation; caspase-3 activation: at 92.2 µM (top of the series), scaled: DMSO 0%, 100 µM tamoxifen 100%. In outline:
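H-4-II-E rat hepatoma, 1500 cells/well, 5 hr settle at 37 °C; compound 16 hr, 37 °C, complete medium; Caspase-Glo 3/7, 20 min RT; luminescence. DMSO = 0%, 100 uM tamoxifen = 100%; Hill-equation AC50.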

Assay [13] in a line: Cellular Toxicity (caspase-3) N2a (AID 665; active = well fitted curve in the direction sought with a large enough effect; an effect the other way counts as inactive or inconclusive;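 note: compound exposure lasted 16 h at 37 °C before readout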). The conditions noted are these: Potency: caspase-3 activation. In outline: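 Caspase-3/7 activation, measured as increased luminescence from aminoluciferin release, is quantified in mouse N2a cells exposed to compounds for 16 h. Values are normalized to DMSO and 10 uM staurosporine, with AC50 derived by Hill modelling.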
Assay [14] can be described thus: Cellular Toxicity (caspase-3) Renal Proximal Tubule (AID 667; active = well fitted curve in the direction sought with a large enough effect; an effect the other way counts as inactive or inconclusive;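 note: cells exposed to compound for 16 hours at 37 °C before detection; 0% = DMSO basal and 100% = 10 µM staurosporine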). In a few lines: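 In qHTS format, rat primary proximal tubule cells seeded at 1000 per well are exposed to compounds for 16 hours at 37 °C. An increase in Caspase-Glo 3/7 luminescence indicates caspase activation.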
A short description of assay [15]: Cell Viability - LYMP2-003 (AID 965; active = well fitted curve in the direction sought with a large enough effect; an effect the other way counts as inactive or inconclusive;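 note: potency is the fitted concentration of half-maximal effect; cells exposed to compounds for 24 h before reading; nearly all actives have a fitted effect of over 50% in size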). In a few lines:
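Acute cytotoxicity is scored as a concentration-dependent drop in intracellular ATP, measured by luciferase luminescence in human lymphoblastoid cells treated for 24 hours at 37 C. AC50 values derive from Hill-equation modelling.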

In assay [16] the target is Peroxisome proliferator-activated receptor alpha (Homo sapiens) (UniProt Q07869). Nature of the assay: qHTS assay for small molecule agonists of the peroxisome proliferator-activated receptor alpha (PPARalpha) signaling pathway (AID 651778; active = well fitted curve in the direction sought with a large enough effect; an effect the other way counts as inactive or inconclusive; note: % of control where 0% means no effect). The conditions noted are these: PathHunter PPARalpha complementation, chemiluminescence, 6 h; max response: stronger effect = higher value. In outline: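 Enzyme-fragment complementation assay in which ligand-bound PPARalpha translocates and forms an active enzyme that generates chemiluminescence. Cells were plated overnight, exposed to compound for 6 hr at 37 C, and then given detection reagent for 60 min at room temperature.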

Assay [17] in a line: NFAT Signaling Pathway (AID 444).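 Note: carbachol stimulus at about its EC50 of 1 µM final; % is set by controls: 0 for no effect and ±100 for the full control effect.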 The conditions noted are these: Jurkat NFAT-bla M1, carbachol, beta-lactamase ratio, 5 h. In a few lines: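 Jurkat cells with NFAT-driven β-lactamase reporter and co-expressed M1 receptor, stimulated with carbachol (final 1 uM, ~EC50), compound titration, 5 h at 37 °C. CCF4 loaded 1 h at RT; 460/530 nm ratio gave %activity and AC50.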
Assay [18] in a line: Stat Signaling Pathway (AID 446).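 Note: ME-180 cervical cancer cells given 40 pM IL-6 alongside compound; SIE-controlled beta-lactamase reporter measured as 460/530 nm FRET emission ratio; % is set by controls: 0 for no effect and ±100 for the full control effect.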 The conditions noted are these: ME-180 (cervical carcinoma) SIE beta-lactamase reporter, IL-6 stimulated, 5 h. In outline:
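Compound effects on IL-6-induced STAT reporter activity were measured in ME-180 cells. After overnight culture, cells were co-treated with 40 pM IL-6 for 5 hrs before beta-lactamase substrate loading at room temperature.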

The target in assay [19] is Glucocorticoid receptor (Homo sapiens) (UniProt P04150). The assay is described as follows: GR-GFP Redistribution (AID 450;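 active = compounds whose dose series gives a full or clear partial fitted curve of increased nuclear translocation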; note: potency is the fitted concentration of half-maximal effect).
The target of assay [20] is Mitogen-activated protein kinase 10 (Mus musculus) (UniProt Q61831). Nature of the assay: JNK3 AlphaScreen Assay (AID 530).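 Note: kinase came from lysate of stimulated human HepG2 cells; signal reports phosphorylation of biotinylated GST-cJun 1-79 at Ser73 with 10 µM ATP; % is set by controls: 0 for no effect and ±100 for the full control effect.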 In a few lines: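 Activity was read by AlphaScreen after JNK3-containing HepG2 lysate (cytokine pre-activated) phosphorylated biotinylated GST-cJun with 10 uM ATP at room temperature. Phospho-Ser73 cJun antibody with Protein-A acceptor beads provided detection.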
A general note: Alpha assays give light when donor and acceptor beads are brought close together.

The mark [21] stands for this setting: at 17.2 µM (top of the series) unless noted.

“And” between values parts separate entries of the source, which are not always exact repeats. Equal values may be shown once. Values without a mark were called inactive. Records with an inconclusive call do not appear. The source made the active and inactive calls. Unless noted, calls come from the whole dose curve; as a rule, active = well fitted curve in either direction with a large enough effect (not every such curve was filed as active); inconclusive = small, poorly fitted or top-dose-only effect, or another doubt; inactive = flat fitted curve, though single readings scatter. Bounds are passed on as bounds.

Glucocorticoid receptor (Homo sapiens), sequence (P04150 whole entry, looked up): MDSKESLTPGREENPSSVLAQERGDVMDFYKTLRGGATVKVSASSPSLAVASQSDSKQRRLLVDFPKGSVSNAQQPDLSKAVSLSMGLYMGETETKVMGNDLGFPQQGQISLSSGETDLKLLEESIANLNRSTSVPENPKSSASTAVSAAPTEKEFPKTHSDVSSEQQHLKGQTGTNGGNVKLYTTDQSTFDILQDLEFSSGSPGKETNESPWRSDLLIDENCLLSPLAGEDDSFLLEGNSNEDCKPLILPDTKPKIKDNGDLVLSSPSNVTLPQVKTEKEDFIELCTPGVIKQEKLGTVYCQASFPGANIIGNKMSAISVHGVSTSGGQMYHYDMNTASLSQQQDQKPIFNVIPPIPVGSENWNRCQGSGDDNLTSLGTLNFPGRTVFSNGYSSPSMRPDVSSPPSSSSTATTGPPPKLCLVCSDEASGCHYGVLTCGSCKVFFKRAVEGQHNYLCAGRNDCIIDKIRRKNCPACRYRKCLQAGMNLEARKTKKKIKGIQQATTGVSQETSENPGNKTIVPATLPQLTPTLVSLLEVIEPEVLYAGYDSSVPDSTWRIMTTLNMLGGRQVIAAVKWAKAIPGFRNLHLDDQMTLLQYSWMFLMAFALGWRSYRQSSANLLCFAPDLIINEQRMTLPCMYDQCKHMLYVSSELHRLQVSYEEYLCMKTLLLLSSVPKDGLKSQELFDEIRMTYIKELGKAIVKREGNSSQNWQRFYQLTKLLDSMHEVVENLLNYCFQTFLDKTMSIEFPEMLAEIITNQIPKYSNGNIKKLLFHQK
Peroxisome proliferator-activated receptor alpha (Homo sapiens), sequence (Q07869 whole entry, looked up, the tested form may be a part): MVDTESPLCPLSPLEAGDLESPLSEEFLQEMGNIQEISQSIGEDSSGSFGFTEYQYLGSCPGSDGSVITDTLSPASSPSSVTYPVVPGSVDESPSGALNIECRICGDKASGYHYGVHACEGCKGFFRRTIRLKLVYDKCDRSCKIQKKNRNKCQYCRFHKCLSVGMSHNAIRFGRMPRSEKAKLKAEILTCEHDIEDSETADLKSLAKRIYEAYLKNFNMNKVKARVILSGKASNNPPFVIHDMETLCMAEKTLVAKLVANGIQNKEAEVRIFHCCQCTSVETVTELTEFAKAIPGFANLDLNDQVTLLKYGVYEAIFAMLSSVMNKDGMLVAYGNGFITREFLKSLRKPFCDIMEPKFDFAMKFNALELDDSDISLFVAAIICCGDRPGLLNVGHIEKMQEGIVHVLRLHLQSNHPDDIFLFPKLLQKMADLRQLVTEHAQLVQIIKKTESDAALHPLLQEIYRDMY

As for `CCC(C)Nc1ccc(NC(C)CC)cc1` (centres undefined), the Potency in [1] is 14 µM (active); in assay [2], 20.7 µM (active); in [3], 8.73 µM (active); in [4], 15.8 µM (active); in [5] it was 5.01 µM (active); in [15], 10 µM (active). In addition, the activity change, negative = cytotoxicity in assay [6] was -100% (active). In addition, the Potency entry in assay [7], in assay [8], in assay [9], in assay [10] and in assay [13] was “inactive” each time. Moreover, the caspase-3 activation in [11] is -4.04%; in [12], -5.35%. In addition, the compound was classed as inactive in assay [14]. For the same compound, the max response in assay [16] was -4.78% and -5%.
On to `CCCc1[nH]nc2c1C(c1cccc(OC)c1)C(C#N)=C(N)O2` (centres undefined), for which the activity change, negative = inhibition in [17] (setting [21]) was 1.34%. Besides, in [18] (setting [21]), the activity, negative = inhibition is -24.8%. The Potency in assay [19] is more than 20.6 µM.
As for `COc1cc2c(c(OC)c1OC)-c1ccc(OC)c(=O)cc1[C@H](NC(C)=O)CC2`, the activity change, negative = inhibition was -4.77% in assay [17] (at 17.2 µM (top of the series)) and 3.11% in assay [17] (at 38 µM (top of the series)). Further, the activity, negative = inhibition in assay [18] (at 17.2 µM (top of the series)) was 4.59%; in assay [18] (at 38 µM (top of the series)), -18.3%. For the same compound, the Potency entry in assay [20] was “inactive”.
With `CCOc1ccc(-c2nnc3sc(COc4ccccc4)nn23)cc1`, in [17] (setting [21]), the activity change, negative = inhibition is 4.76%. For the same compound, the activity, negative = inhibition in [18] (setting [21]) is 4.42%. The Potency in assay [19] was more than 20.6 µM.
In the same order, the values of `C=CCOC(=O)C1=C(C)NC(SCC(=O)N(CC)CC)=C(C#N)C1c1ccccc1` (centres undefined) are 2.35%, -2.74% and more than 20.6 µM.
In the case of `O=C(c1ccc2c3c(cccc13)C(=O)N(O)C2=O)N1CCCCC1`, the activity change, negative = inhibition in [17] (setting [21]) is 0.433%. In addition, in [18] (setting [21]), the activity, negative = inhibition was 22.1%. Also, the Potency in [19] is more than 20.6 µM.
For the compound `CCCc1[nH]nc2c1C(c1c(C)nn(-c3ccccc3)c1Cl)C(C#N)=C(N)O2` (centres undefined), the activity change, negative = inhibition in assay [17] (setting [21]) was 14.9%. Further, the activity, negative = inhibition in assay [18] (setting [21]) is -29.6%. Besides, in assay [19], the Potency is more than 20.6 µM.
Regarding `COc1ccccc1-c1nnc2sc(C3CCCCC3)nn12`, in assay [17] (setting [21]), the activity change, negative = inhibition is -6.47%. Moreover, the activity, negative = inhibition in assay [18] (setting [21]) was 8.63%. Also, the Potency in assay [19] was more than 20.6 µM.
For `Cc1cc(N/C=C/C(=O)c2cccc3ccccc23)no1`, in assay [17] (setting [21]), the activity change, negative = inhibition is -3.82%. Further, in [18] (setting [21]), the activity, negative = inhibition is -10.2%. Also, the Potency in [19] was more than 20.6 µM.
For the compound `CCCc1cc(-n2ccnc2C)n2c(nc3ccccc32)c1C#N`, in assay [17] (setting [21]), the activity change, negative = inhibition was 6.63%. Also, the activity, negative = inhibition in [18] (setting [21]) was -3.66%. The Potency in [19] is more than 20.6 µM.
Consider `CCCSC1=C(C#N)C(c2ccc(OC)cc2)C2=C(CC(C)(C)CC2=O)N1` (centres undefined), for which the activity change, negative = inhibition in [17] (setting [21]) is -24.7%. In addition, the activity, negative = inhibition in assay [18] (setting [21]) is -13%. Besides, the Potency in assay [19] is more than 20.6 µM.
In the same order, the values of `Cc1nc2sc3c(NCc4ccco4)ncnc3c2c2c1COC(C)(C)C2` are -8.41%, -18.1% and more than 20.6 µM.
`CCOC(=O)N1CCN(c2ncnc3c2cnn3-c2ccc(OC)cc2)CC1`: the activity change, negative = inhibition in assay [17] (setting [21]) is 10.2%. Moreover, the activity, negative = inhibition in assay [18] (setting [21]) is -2.17%. In assay [19], the Potency is more than 20.6 µM.

Values taken from PubChem BioAssay (NCATS).
